Source: PubChem BioAssay
Sampled rows, rich in hits. Any-hit rate of the full collection: about 18%.
DT40 TDP1 CPT – qHTS for Inhibitors of human tyrosyl-DNA phosphodiesterase 1 (TDP1): qHTS in cells in presence of CPT. chicken DT40 Tdp1-/-;hTDP1 cells + 20 nM CPT, ATP luminescence, 48 h. Potency, µM (series often up to 46.2 µM), without a hit: top-dose activity change, negative = growth inhibition, actives largely listed as inhibitors. 420,000 compounds, 12% hits. AID 686979, 2013; note: nearly all actives have a fitted effect of over 55% in size
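Cell growth measured by CellTiter-Glo luminescence after a minimum 48 h, 37 C compound exposure with 20 nM CPT in Tdp1-knockout DT40 cells stably expressing hTDP1, seeded 400/well; qHTS titration format.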
PLK1 PBD block – qHTS for Inhibitors of PLK1-PDB (polo-like kinase 1 - polo-box domain): Primary Screen; Serine/threonine-protein kinase PLK1 (Homo sapiens), P53350; Plk1 PBD binding of FITC phosphopeptide, fluorescence polarization; Potency, µM, for inactives: max response, negative = inhibition, usual class: inhibitors; 360,000 compounds, 2.8% hits; AID 720504, 2013; note: series mostly up to about 57 µM; nearly all actives have a fitted effect of over 65% in size
KAT2A inh – qHTS Assay for Inhibitors of GCN5L2; 390,000 compounds, 0.21% hits; Potency, µM (top dose mostly 58.9 µM), for the others: at the top dose activity change, negative = inhibition, most hits filed as inhibitors; AID 504327, 2011; GCN5L2 HAT assay, ThioGlo1 CoA-SH fluorescence
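Titration-based screen in which CoA formation is detected via maleimide probe ThioGlo1 (50uM) turning fluorescent on thiol reaction; substrates H3(1-25) 75uM and acetyl-CoA 70uM, GCN5L2 20nM, 20 min incubation at room temperature.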
VDR inh – Inhibitors of the vitamin D receptor (VDR): qHTS | VDR-SRC2-3 peptide fluorescence polarization, 2 h | Potency, µM, for inactives: max response, negative = inhibition, most hits filed as inhibitors | 400,000 compounds, 0.93% hits | AID 504847, 2011
Target sequence (P11473 whole entry, looked up): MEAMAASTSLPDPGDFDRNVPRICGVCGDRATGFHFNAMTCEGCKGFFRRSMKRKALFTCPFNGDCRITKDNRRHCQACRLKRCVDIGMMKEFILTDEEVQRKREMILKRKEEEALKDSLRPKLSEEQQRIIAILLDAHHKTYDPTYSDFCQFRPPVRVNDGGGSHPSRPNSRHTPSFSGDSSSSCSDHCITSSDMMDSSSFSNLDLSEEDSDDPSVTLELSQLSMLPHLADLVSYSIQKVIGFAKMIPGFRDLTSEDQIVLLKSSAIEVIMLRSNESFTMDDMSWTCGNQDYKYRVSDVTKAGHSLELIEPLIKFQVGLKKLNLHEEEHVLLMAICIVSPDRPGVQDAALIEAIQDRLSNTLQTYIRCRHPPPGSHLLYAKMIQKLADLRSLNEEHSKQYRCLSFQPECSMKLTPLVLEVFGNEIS
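FP read-out; VDR + SRC2-3 coactivator peptide; 23 nl compound by pintool; 2 h RT incubation; reagents held at 4 deg C, protected from light.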
TDP1 block – qHTS Assay for Inhibitors of Tyrosyl-DNA Phosphodiesterase (TDP1); Tyrosyl-DNA phosphodiesterase 1 (Homo sapiens), Q9NUW8; recombinant TDP1, AlphaScreen DNA substrate cleavage; Potency, µM (series often up to 130 µM), inactives show at the top dose activity change, negative = inhibition, usual class: inhibitors; 350,000 compounds, 0.28% hits; note: nearly all actives have a fitted effect of over 40% in size
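Tdp1 1 nM final; 15 min RT w/ cpd; substrate 15 nM, 5 min; beads 10 ug/ml, 10 min; AlphaScreen read. Neg ctrl: no enzyme.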
DT40 TDP1 no CPT – qHTS for Inhibitors of human tyrosyl-DNA phosphodiesterase 1 (TDP1): qHTS in cells in absence of CPT; DT40 Tdp1-/- hTDP1 cells, no CPT, ATP luminescence, 48 h; Potency, µM (top dose mostly 46.2 µM), without a hit: at the highest dose activity change, negative = growth inhibition, usual class: inhibitors; 420,000 compounds, 15% hits; note: nearly all actives have a fitted effect of over 55% in size
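Stably hTDP1-transfected Tdp1-null chicken DT40 cells were treated with library compounds minus camptothecin and grown for at least 48 hr at 37 °C, after which cellular ATP was quantified by luminescence.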
Active calls of the source: *; [ ] = remark or other dose. Calls come from the whole dose curve; as a rule, active = well fitted curve in the direction sought with a large enough effect; inconclusive = small, poorly fitted or top-dose-only effect, or another doubt; inactive = no such curve, though single readings can be large; an effect the other way counts as inactive or inconclusive. % is set by controls: 0 for no effect and ±100 for the full control effect; potency is the fitted concentration of half-maximal effect.

Results for COc1ccc(S(=O)(=O)CC(=O)c2cc3cccc(C)c3oc2=O)cc1 ?
DT40 TDP1 CPT: -26%; PLK1 PBD block: 27µM*; KAT2A inh: -19%; VDR inh: -25%; TDP1 block: 7%; DT40 TDP1 no CPT: inconclusive

How did Cc1c(NC(=O)COc2cccc(Cl)c2Cl)c(=O)n(-c2ccccc2)n1C do in these assays?
DT40 TDP1 CPT: -15%; PLK1 PBD block: -1%; KAT2A inh: 1%; VDR inh: 14%; DT40 TDP1 no CPT: -14%

What do the screens show for `CCN(CC)C(=O)C1CCN(S(=O)(=O)c2ccc(-n3cnnn3)cc2)CC1`?
DT40 TDP1 CPT: 4%; PLK1 PBD block: -8%; KAT2A inh: -3%; VDR inh: -16%; TDP1 block: 3%; DT40 TDP1 no CPT: inconclusive

What do the screens show for `C/C(=N\NC(=O)C1CC1(c1ccccc1)c1ccccc1)c1cccc([N+](=O)[O-])c1` (stereo unspecified)?
DT40 TDP1 CPT: inconclusive; PLK1 PBD block: -7%; KAT2A inh: -2%; VDR inh: 14%; TDP1 block: 4%; DT40 TDP1 no CPT: 7.3µM*

Results for FC(F)(F)c1ccccc1/C=N/n1c(COc2ccccc2)n[nH]c1=S ?
DT40 TDP1 CPT: -3%; PLK1 PBD block: 30µM*; KAT2A inh: -10%; VDR inh: -14%; DT40 TDP1 no CPT: -8%

How did CCc1ccc(OCC(=O)Nc2ccc(S(=O)(=O)N3CCOCC3)cc2)cc1 do in these assays?
DT40 TDP1 CPT: -8%; PLK1 PBD block: 0%; KAT2A inh: 0%; VDR inh: -15%; TDP1 block: -21%; DT40 TDP1 no CPT: -3%

Results for Cc1ccn2c(NCc3ccccc3)c(-c3cccc(SC4CCCCC4)c3)nc2c1 ?
DT40 TDP1 CPT: 23µM*; PLK1 PBD block: 3%; KAT2A inh: -9%; VDR inh: -15%; TDP1 block: -5%; DT40 TDP1 no CPT: inconclusive

Results for CCOc1ccc(NC(=O)c2sc3nc(-c4ccc(OC)cc4)cn3c2C)cc1 ?
DT40 TDP1 CPT: 16µM*; KAT2A inh: -3%; VDR inh: 3%; TDP1 block: -3%; DT40 TDP1 no CPT: 7.3µM*

What do the screens show for `Cc1nnc(SCC(=O)N2CC(=O)Nc3ccccc32)s1`?
DT40 TDP1 CPT: 4%; PLK1 PBD block: 0%; KAT2A inh: 7%; VDR inh: -7%; TDP1 block: -5%; DT40 TDP1 no CPT: 10%

How did COc1ccc(CCNC(=O)Cn2cc(S(=O)(=O)Cc3cccc(Cl)c3)c3ccccc32)cc1OC do in these assays?
DT40 TDP1 CPT: inconclusive; KAT2A inh: -11%; VDR inh: -1%; TDP1 block: 2%; DT40 TDP1 no CPT: 18µM*

How did Cc1ccc(-n2nc(C(=O)Nc3ccc(F)cc3F)c3c4ccccc4n(C)c3c2=O)cc1 do in these assays?
DT40 TDP1 CPT: -7%; KAT2A inh: -4%; VDR inh: -15%; TDP1 block: -12%; DT40 TDP1 no CPT: 9%

How did CCS(=O)(=O)c1oc(-c2ccc(F)cc2)nc1S(=O)(=O)c1ccc(Br)cc1 do in these assays?
DT40 TDP1 CPT: 0.92µM*; KAT2A inh: -11%; VDR inh: inconclusive; TDP1 block: 7%; DT40 TDP1 no CPT: 1.2µM*

How did CSc1ncnc2c1ncn2CCCNCc1ccccn1 do in these assays?
DT40 TDP1 CPT: 4%; PLK1 PBD block: -3%; DT40 TDP1 no CPT: 1%

How did Cc1ccc2c(c1)/C(=C/c1ccccc1)C(=O)N2 do in these assays?
DT40 TDP1 CPT: -12%; PLK1 PBD block: -16%; KAT2A inh: -19%; VDR inh: inconclusive; DT40 TDP1 no CPT: inconclusive

Results for COc1ccc(S(=O)(=O)N2CCOCC2)cc1NC(=O)Cc1ccccc1Cl ?
DT40 TDP1 CPT: 10%; PLK1 PBD block: -1%; KAT2A inh: 1%; VDR inh: -2%; TDP1 block: -3%; DT40 TDP1 no CPT: -13%

How did COc1ccccc1/C=C/c1nc(C#N)c(N2CCN(c3ccccc3)CC2)o1 do in these assays?
DT40 TDP1 CPT: inconclusive; KAT2A inh: -15%; VDR inh: 9%; TDP1 block: 5%; DT40 TDP1 no CPT: inconclusive

Results for CCOc1cc(NC(=O)c2ccco2)c(OCC)cc1NC(=O)c1cc(OC)c(OC)c(OC)c1 ?
DT40 TDP1 CPT: inconclusive; PLK1 PBD block: 3%; KAT2A inh: -12%; VDR inh: 2%; TDP1 block: -1%; DT40 TDP1 no CPT: inconclusive

How did O=C(NCC1(N2CCCCC2)CCCC1)c1cnn(-c2nccc(-c3cccs3)n2)c1C1CC1 do in these assays?
DT40 TDP1 CPT: 7%[9.04 µM]; DT40 TDP1 no CPT: 1%

What do the screens show for `COC(=O)c1ccccc1-c1ccc(C(c2c(C)[nH][nH]c2=O)c2c(C)[nH][nH]c2=O)o1`?
DT40 TDP1 CPT: inconclusive; PLK1 PBD block: inconclusive; KAT2A inh: -2%; VDR inh: inconclusive; TDP1 block: -3%; DT40 TDP1 no CPT: 21µM*

Results for CCc1ccc2c(CN3CCN(S(=O)(=O)c4ccccc4F)CC3)cc(=O)oc2c1 ?
DT40 TDP1 CPT: -95%; PLK1 PBD block: 0%; KAT2A inh: -4%; VDR inh: -7%; TDP1 block: 1%; DT40 TDP1 no CPT: 23µM*

How did CCCC(=O)Nc1ccc2c(c1)C(=O)N(C)C[C@@H](OC)[C@H](C)CN(Cc1ccc(-c3ccccn3)cc1)[C@@H](C)CO2 do in these assays?
DT40 TDP1 CPT: inconclusive; PLK1 PBD block: -1%; DT40 TDP1 no CPT: 23µM*

Results for O=C(Nc1cccnc1)c1ccc(COc2cc(Cl)ccc2Cl)o1 ?
DT40 TDP1 CPT: inconclusive; PLK1 PBD block: -10%; KAT2A inh: -4%; VDR inh: -19%; TDP1 block: 0%; DT40 TDP1 no CPT: 18µM*

How did COc1ccc(C2=Nc3ccccc3NC(=O)C2N(Cc2ccc(F)cc2)C(=O)c2ccco2)cc1 (stereo unspecified) do in these assays?
DT40 TDP1 CPT: inconclusive; PLK1 PBD block: -13%; DT40 TDP1 no CPT: inconclusive

What do the screens show for `Cc1noc(NS(=O)(=O)c2ccc(NC(=O)c3cc(S(=O)(=O)N(C)c4ccccc4)ccc3Cl)cc2)c1C`?
DT40 TDP1 CPT: -14%; PLK1 PBD block: -22%; VDR inh: -17%; DT40 TDP1 no CPT: -13%
